The text below walks through data of PubChem BioAssay (NCI).

The panel holds about 83,000 compounds, 20% with a hit somewhere; the sample as a whole holds those more often.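 Values shown are percent growth following 48 h exposure of cells in 96-well plates to a single concentration of compound; below 10 was considered active.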 Values without a mark were called inactive. Active and inactive are the calls of the source.

What all share (experiment): NCI-60 one-dose screen, 48 h (100 = growth as untreated, 0 = no growth, -100 = all killed)
Settings in all cases: 10 µM unless noted

For test [1], the system named is SR leukemia.
The subject of test [2] is RPMI-8226 leukemia.
The test system of test [3] is OVCAR-8 ovarian.
The test system of test [4] is OVCAR-5 ovarian.
For test [5], the system named is OVCAR-4 ovarian.
The subject of test [6] is SK-OV-3 ovarian.
For test [7], the system named is IGROV1 ovarian.
Test [8] has as its system OVCAR-3 ovarian.
For test [9], the system named is NCI/ADR-RES ovarian.
In test [10] the test system is T-47D breast.
The test system of test [11] is BT-549 breast.
For test [12], the system named is MDA-MB-435 melanoma.
The subject of test [13] is MCF7 breast.
In test [14] the test system is HCT-116 colon.
Test [15] has as its system HCC-2998 colon.
For test [16], the system named is KM12 colon.
For test [17], the system named is MDA-MB-468 breast.

Take `CC1=C(C(=O)OCc2ccccc2)C(c2ccc(-n3cncn3)cc2)n2c(nc3ccccc32)N1` (stereo not drawn): the growth in [1] was 18%; in test [2] it was 35.4%; in test [3], 86.6%; in test [4] it was 79.3%; in test [5], 83.2%; in [6], 73.8%. Further, the growth in [7] was 62.2%; in [8], 24.2%; in [9], 41.5%; in test [10] it was 65.1%; in test [11], 52.9%; in test [12] it was -12.5% (active). Besides, the growth in test [13] is 13.1%; in test [14], 41.3%; in test [15], 75.4%; in test [16], 39.5%; in [17], -18.8% (active).
As for `O=C(/C=C/c1ccc(-c2ccccc2)cc1)c1nc2ccccc2n1Cc1ccc(F)cc1`, the growth in [1] was 1.5% (active); in test [2], -2.77% (active); in [3] it was 46%; in test [4], 43.5%; in test [5], 55.2%; in [6], 82.2%. Besides, the growth in test [7] was 55.7%; in test [8], 28.8%; in test [9], 49.6%; in [10] it was 18.3%; in test [11], 27.5%; in test [12], 15.6%. For the same compound, the growth is 14.7% in [13]; 13.8% in [14]; 31.5% in test [15]; 49.4% in [16]; 25.8% in test [17].
Turning to `Cc1cc(C)cc(C(=O)Nc2cccc(-c3cn(-c4ccc(S(N)(=O)=O)cc4)nn3)c2)c1`, the growth in test [1] is 51.6%; in [2], 89.8%; in test [3], 18.7%; in test [4], 81.5%; in [5], 42.1%; in test [6], 9.56% (active). The growth in [7] was 15.4%; in test [8], 87.4%; in [9], 55.9%; in test [10] it was 35%; in test [11] it was 67.8%; in [12], 85.9%. Also, the growth in test [13] was 31.5%; in test [14] it was 39.8%; in test [15] it was 49.9%; in test [16], 36.1%; in test [17], 41%.
On to `C=C1CC[C@@H]2[C@]3(C)COC(c4cn(-c5ccccc5)nc4-c4cccc([N+](=O)[O-])c4)O[C@@H]3CC[C@@]2(C)[C@@H]1C/C=C1/C(=O)OC[C@H]1O` (stereo partly drawn), for which the growth in test [1] was -16.7% (active); in [2], -42.4% (active); in test [3] it was -38.1% (active); in test [4] it was -24.1% (active); in test [5], 14%; in [6], 93%. The growth is -25% (active) in [7]; 15.1% in [8]; -42.6% (active) in test [9]; -42.4% (active) in test [10]; -55.9% (active) in test [11]; -26.4% (active) in test [12]. Moreover, the growth in [13] was 2.33% (active); in [14] it was -13.7% (active); in test [15] it was -86% (active); in [16] it was 7.66% (active); in test [17], -69.7% (active).
Take `CC(=O)Nc1ccc(-c2cn(-c3cccc(C(=O)Nc4ccc(N5CCN(C)CC5)cc4)c3)nn2)cn1`: the growth in test [1] is 68%; in test [2], 70.4%; in test [3], 81.6%; in test [4], 107%; in [5], 93.4%; in test [6], 93.8%. The growth was 88% in test [7]; 109% in test [8]; 89.2% in test [9]; 94% in test [10]; 74.6% in test [11]; 100% in [12]. Moreover, the growth is 45.9% in test [13]; 62.9% in [14]; 85% in test [15]; 68.9% in test [16]; -9.89% (active) in test [17].
On to `COc1cc(-c2ccc(/C=N/NC(=O)c3[nH]c4ccc(Br)cc4c3-c3ccccc3)s2)cc(OC)c1OC`, for which the growth in [1] is 79%; in [2], 61.1%; in test [3], 80.7%; in test [4], 101%; in test [5], 93.7%; in test [6] it was 99.6%. Moreover, the growth in test [7] was 95.6%; in test [8], 107%; in test [9] it was 71.7%; in [10] it was 73.9%; in test [11], 85.9%; in test [12], 92.2%. For the same compound, the growth in [13] was 72.1%; in test [14] it was 68.2%; in test [15], 101%; in [16] it was 82.3%; in test [17], 96.7%.
On to `N#Cc1c(-c2cccc(Cl)c2Cl)cc(-c2c[nH]c3ccccc23)[nH]c1=O`, for which the growth in test [1] is 42.3%; in test [2], 44.4%; in test [3] it was 72.5%; in test [4], 83.9%; in test [5], 75.2%; in [6], 94.4%. For the same compound, the growth is 71% in [7]; 86.1% in test [8]; 76.5% in test [9]; 63.4% in [10]; 24.3% in [11]; 57.7% in test [12]. Also, the growth in test [13] was 35.8%; in test [14], 18.3%; in [15] it was 88.1%; in [16], 64.3%; in [17], 46.5%.
Turning to `N#Cc1cnn(C(=O)c2ccccc2Br)c1NC(=O)c1ccc(Br)cc1Cl`, the growth in test [1] is 78.2%; in test [2] it was 102%; in test [3], 104%; in test [4], 102%; in test [5] it was 101%; in test [6] it was 86.7%. In addition, the growth in test [7] is 115%; in [8] it was 119%; in test [9] it was 98.7%; in test [10], 97%; in test [11], 91.1%; in [12], 103%. Moreover, the growth was 95.4% in [13]; 103% in [14]; 108% in test [15]; 102% in [16]; 94.2% in [17].
Consider `Cc1c(C(=O)NNC(=O)Nc2ccc(Cl)cc2)nnn1-c1ccc(Br)cc1`, for which the growth is 89.9% in test [1]; 98.7% in test [2]; 101% in test [3]; 102% in test [4]; 86.4% in test [5]; 79.6% in test [6]. Besides, the growth in [7] is 97.6%; in test [8] it was 116%; in [9] it was 94.4%; in test [10] it was 88.8%; in [11] it was 102%; in test [12], 99.7%. Also, the growth was 85% in test [13]; 90.7% in [14]; 106% in test [15]; 103% in test [16]; 91% in test [17].
